According to PubChem BioAssay (EPA / NIEHS):
Records with an inconclusive call do not appear. Calls of active or inactive are those of the source. Rule for the calls, unless noted: active = hit-call score of the fitted dose curve at least 0.9, where 1 is the maximum; inactive = score below 0.9.

Assays:
[1] = ACEA_ER_80hr: ACEA Biosciences xCELLigence Real-Time Cell Analysis on Estrogen Receptor Agonism for Proliferation (AID 2282667; active = hit-call score of the fitted dose curve at least 0.9, where 1 is the maximum); conditions: T47D proliferation, impedance (xCELLigence), 80 h
How it was run: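 Estrogen-driven proliferation is captured as electrode impedance in T47D cells 80 h after compound addition. Test articles ran at 8 concentrations, 1:4 dilutions from 100 uM final, in two replicate plates.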

[2] = ATG_CRE_CIS: Attagene CIS-FACTORIAL HepG2 Assay for human cAMP Responsive Element (CRE) binding protein 3 (AID 2282926); conditions: HepG2 CRE cis-reporter, Attagene multiplexed mRNA; actives raise or lower the signal
How it was run: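 Transfected HepG2 were treated for 24 hours, then RNA was extracted and reporter cDNA amplified with sequence-specific primers. Labelled fragments were separated by capillary electrophoresis, and the CRE signal was fitted bidirectionally with DMSO as baseline.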

[3] = target: CCAAT/enhancer-binding protein beta (Homo sapiens) (UniProt P17676); experiment: ATG_C_EBP_CIS: Attagene CIS-FACTORIAL HepG2 Assay for human CCAAT/Enhancer Binding Protein (C/EBP) beta (AID 2282927); conditions: HepG2 Attagene cis-factorial transcription factor reporter; actives raise or lower the signal
How it was run: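 Changes in reporter mRNA, rather than exogenous chimeric receptor activity, reflect native C/EBP signalling in transfected HepG2 cells dosed for 24 h; transcripts are detected by RT-PCR and capillary electrophoresis.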

[4] = ATG_CMV_CIS: Attagene CIS-FACTORIAL HepG2 Assay for human CMV (Internal Marker) (AID 2282928); conditions: HepG2 CMV promoter reporter, transcription factor profiling; actives raise or lower the signal;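 note: endpoint acts as a background internal control marker rather than a target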
How it was run: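 After transient transfection of HepG2 with reporter transcription units driven by cis-regulatory promoters, cells receive test chemical for 24 h. Labeled reporter amplicons, digested with HpaI, are sized and quantified by capillary electrophoresis against DMSO.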

[5] = ATG_DR4_LXR_CIS: Attagene CIS-FACTORIAL HepG2 Assay for human Liver X Receptor (LXR), DR4 submotif (AID 2282929); conditions: HepG2 Attagene DR4 cis-reporter, mRNA transcription; actives raise or lower the signal
How it was run: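 HepG2 cells transiently transfected with cis-promoter-driven multiplexed reporter units (DR4 element) were dosed for 24 h. Reporter mRNA was quantified by RT-PCR, fluorescent primer extension, HpaI digestion and capillary electrophoresis; bidirectional fitting versus DMSO baseline.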

[6] = target: Aryl hydrocarbon receptor (Homo sapiens) (UniProt P35869); experiment: ATG_Ahr_CIS: Attagene CIS-FACTORIAL HepG2 Assay for human Aryl Hydrocarbon Receptor (Ahr) (AID 2282930); conditions: HepG2 AhR cis-factorial reporter transcription; actives raise or lower the signal
How it was run: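 HepG2, transient MRTU (cis) transfection, 24 h exposure. RNA → cDNA → PCR → 6-FAM primer extension → HpaI 2 h 37 C → CE. Fit: bidirectional, DMSO baseline.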

[7] = ATG_BRE_CIS: Attagene CIS-FACTORIAL HepG2 Assay for human Bone Morphogenetic Protein (BMP) Response Element (BRE) (AID 2282933); conditions: HepG2 BMP response element reporter, Attagene transcription factor profiling; actives raise or lower the signal
How it was run: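 Endogenous transcription factor activity read in transiently transfected HepG2 cells after 24 h chemical exposure. Bidirectional curve fitting against DMSO; readout is reporter transcript level by RT-PCR with capillary electrophoresis of labelled products.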

[8] = target: Retinoic acid receptor alpha (Homo sapiens) (UniProt P10276); experiment: ATG_DR5_RAR_CIS: Attagene CIS-FACTORIAL HepG2 Assay for human Retinoic Acid Receptor Alpha (RARE), DR5 submotif (AID 2282934); conditions: HepG2 Attagene cis-factorial RARE DR5 reporter, mRNA; actives raise or lower the signal;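 for AC50: reporter responds to endogenous RAR alpha beta and gamma in HepG2 not RARA alone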
How it was run: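 HepG2, transient cis-reporter transfection, 24 h exposure. mRNA readout: RT-PCR, FAM label, HpaI cut, capillary electrophoresis. DMSO baseline, gain/loss fitting.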

[9] = target: Transcription factor E2F1 (Homo sapiens) (UniProt Q01094); experiment: ATG_E2F_CIS: Attagene CIS-FACTORIAL HepG2 Assay for human E2F Transcription Factor 1 (AID 2282935); conditions: HepG2 Attagene cis-reporter, E2F reporter RNA transcripts; actives raise or lower the signal
How it was run: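 Cis-element reporter mRNA induction in transiently transfected HepG2, 24 h exposure. Activity fitted in both directions relative to DMSO negative control.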

[10] = ATG_E_Box_CIS: Attagene CIS-FACTORIAL HepG2 Assay for human Enhancer Box (E-box) (AID 2282936); conditions: HepG2 E-box cis-reporter transcription, actives raise or lower the signal
How it was run: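 Cells: HepG2 (human liver), transient MRTU transfection. Exposure 24 h. RNA → oligo(dT) RT → PCR → 6-FAM label → HpaI → CE. Activity fitted both directions relative to DMSO.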

[11] = ATG_M_61_CIS: Attagene CIS-FACTORIAL HepG2 Assay for M61 Transcription Factor (Internal Marker) (AID 2282937); conditions: HepG2 Attagene CIS-FACTORIAL M61 internal marker reporter; actives raise or lower the signal
How it was run: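 HepG2 cells transiently transfected with cis-element-driven multiple reporter transcription units, dosed for 24 h. Reporter mRNA measured by RT-PCR, 6-FAM primer-extension labelling, HpaI digestion and capillary electrophoresis; bidirectional fit versus DMSO baseline.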

[12] = ATG_EGR_CIS: Attagene CIS-FACTORIAL HepG2 Assay for human Early Growth Response 1 (EGR1) (AID 2282938); conditions: HepG2 Attagene CIS-FACTORIAL EGR reporter mRNA; actives raise or lower the signal
How it was run: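 HepG2 cells transiently transfected with cis-promoter-driven multiplexed reporter transcription units; reporter mRNA measured 24 h after compound dosing by RT-PCR, 6-FAM primer extension, HpaI digestion and capillary electrophoresis. Bidirectional fit versus DMSO baseline.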

[13] = ATG_M_19_CIS: Attagene CIS-FACTORIAL HepG2 Assay for M19 Transcription Factor (Internal Marker) (AID 2282939); conditions: HepG2 Attagene CIS-FACTORIAL M19 internal marker reporter; actives raise or lower the signal
How it was run: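 Internal marker readout, fitted in both directions against DMSO, from HepG2 cells carrying transfected cis-element reporter constructs; RT-PCR and capillary electrophoresis of reporter mRNA after 24 h exposure.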

[14] = ATG_ERE_CIS: Attagene CIS-FACTORIAL HepG2 Assay for Estrogen Response Element (ERE) (AID 2282940); conditions: HepG2 ERE cis-reporter, Attagene RNA transcript; actives raise or lower the signal
How it was run: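 After 24 h compound treatment, RNA from transfected HepG2 cells was reverse-transcribed, reporter cDNA PCR-amplified, FAM-labelled, HpaI-cut and resolved by capillary electrophoresis. ERE-driven cis reporter transcripts reflect endogenous factors; gain or loss scored against DMSO.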

[15] = target: Hepatocyte nuclear factor 3-beta (Homo sapiens) (UniProt Q9Y261); experiment: ATG_FoxA2_CIS: Attagene CIS-FACTORIAL HepG2 Assay for human Forkhead box A2 (FOXA2) (AID 2282942); conditions: HepG2 cis-reporter transcription factor activity, 24 h; actives raise or lower the signal
How it was run: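 HepG2 cells transiently transfected with multiple cis-regulated reporter transcription units, dosed for 24 h. Reporter mRNA measured by RT-PCR, 6-FAM labelling, HpaI digestion and capillary electrophoresis; bidirectional fitting against DMSO baseline.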

[16] = ATG_FoxO_CIS: Attagene CIS-FACTORIAL HepG2 Assay for human Forkhead box O (FoxO) (AID 2282943); conditions: HepG2 Attagene cis-reporter, FoxO element, mRNA; actives raise or lower the signal
How it was run: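 Human hepatoma HepG2 cells carry transiently introduced reporter transcription units controlled by cis promoter elements. Chemical treatment lasted 24 h, and mRNA signal was compared with DMSO.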

[17] = ATG_GATA_CIS: Attagene CIS-FACTORIAL HepG2 Assay for human GATA Binding Protein (AID 2282944); conditions: HepG2 GATA cis-element reporter, Attagene multiplex mRNA; actives raise or lower the signal
How it was run: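 Reporter transcripts from a GATA cis-regulated unit, among multiplexed reporters in transfected HepG2 cells, were measured by RT-PCR with capillary electrophoresis after 24 h dosing. Induction or loss scored relative to DMSO.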

[18] = ATG_AP_2_CIS: Attagene CIS-FACTORIAL HepG2 Assay for human Activator Protein 2 (AP-2) (AID 2282932); conditions: HepG2 AP-2 cis-reporter, Attagene transcription factor profiling; actives raise or lower the signal
How it was run: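 HepG2, transient MRTU transfection, cis-regulated reporters; 24 h compound exposure; RNA isolated, RT-PCR, 6-FAM labelling, HpaI digest, CE fluorescence. DMSO = negative control/baseline, bidirectional fit.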

[19] = ATG_Ets_CIS: Attagene CIS-FACTORIAL HepG2 Assay for human Erythroblast Transformation Specific (ETS) (AID 2282941); conditions: HepG2 ETS cis-reporter transcription, actives raise or lower the signal
How it was run: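 Human HepG2 hepatoma cells were transiently transfected with promoter-driven reporter constructs and treated for 24 hours. Reporter transcripts were quantified by RT-PCR with fluorescent primer extension; bidirectional curve fitting used DMSO as reference.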

[20] = ATG_AP_1_CIS: Attagene CIS-FACTORIAL HepG2 Assay for human Activator Protein 1 (AP-1) (AID 2282931); conditions: HepG2 Attagene cis-factorial AP-1 reporter mRNA; actives raise or lower the signal
How it was run: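 HepG2 cells transiently transfected with cis-element-driven multiplex reporter units; 24 h compound exposure. Reporter mRNA quantified by RT-PCR, FAM-labelled fragments resolved by capillary electrophoresis; bidirectional fit versus DMSO baseline.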

Measured: AC50

Sequence of CCAAT/enhancer-binding protein beta (Homo sapiens) (P17676 whole entry, looked up): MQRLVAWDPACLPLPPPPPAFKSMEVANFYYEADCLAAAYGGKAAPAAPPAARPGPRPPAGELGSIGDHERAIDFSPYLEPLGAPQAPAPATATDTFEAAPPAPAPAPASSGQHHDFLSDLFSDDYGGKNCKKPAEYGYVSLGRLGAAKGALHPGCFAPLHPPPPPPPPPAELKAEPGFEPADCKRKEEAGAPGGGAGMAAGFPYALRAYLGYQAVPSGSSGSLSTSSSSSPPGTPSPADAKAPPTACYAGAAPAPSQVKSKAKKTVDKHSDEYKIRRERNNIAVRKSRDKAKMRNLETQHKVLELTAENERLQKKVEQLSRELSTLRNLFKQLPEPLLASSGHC
Sequence of Retinoic acid receptor alpha (Homo sapiens) (P10276 whole entry, looked up): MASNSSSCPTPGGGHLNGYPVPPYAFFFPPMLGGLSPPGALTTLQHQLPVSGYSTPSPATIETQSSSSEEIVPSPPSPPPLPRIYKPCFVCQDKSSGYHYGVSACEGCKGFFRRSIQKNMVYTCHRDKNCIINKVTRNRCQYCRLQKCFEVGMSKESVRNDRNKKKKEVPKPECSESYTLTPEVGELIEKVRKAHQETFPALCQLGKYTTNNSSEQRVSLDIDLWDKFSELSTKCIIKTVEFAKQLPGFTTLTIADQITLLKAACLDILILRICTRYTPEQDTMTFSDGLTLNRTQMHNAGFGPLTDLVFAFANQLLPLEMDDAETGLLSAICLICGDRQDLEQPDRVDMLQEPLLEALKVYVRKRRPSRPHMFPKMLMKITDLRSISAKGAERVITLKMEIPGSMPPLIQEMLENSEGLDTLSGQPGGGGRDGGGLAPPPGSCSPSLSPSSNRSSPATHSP
Sequence of Hepatocyte nuclear factor 3-beta (Homo sapiens) (Q9Y261 whole entry, looked up): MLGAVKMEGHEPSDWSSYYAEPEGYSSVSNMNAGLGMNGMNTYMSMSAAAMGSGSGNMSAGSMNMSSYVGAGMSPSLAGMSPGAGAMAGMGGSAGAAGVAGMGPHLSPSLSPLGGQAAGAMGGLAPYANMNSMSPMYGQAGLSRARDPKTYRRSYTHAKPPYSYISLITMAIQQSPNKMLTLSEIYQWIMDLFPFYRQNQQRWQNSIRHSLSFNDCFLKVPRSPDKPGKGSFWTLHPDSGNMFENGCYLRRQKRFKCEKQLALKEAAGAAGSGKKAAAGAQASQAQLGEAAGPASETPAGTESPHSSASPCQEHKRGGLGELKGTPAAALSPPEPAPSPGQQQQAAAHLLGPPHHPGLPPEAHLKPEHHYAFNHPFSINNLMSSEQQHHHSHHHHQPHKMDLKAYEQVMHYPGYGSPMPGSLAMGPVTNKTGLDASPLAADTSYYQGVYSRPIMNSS
Sequence of Aryl hydrocarbon receptor (Homo sapiens) (P35869 whole entry, looked up): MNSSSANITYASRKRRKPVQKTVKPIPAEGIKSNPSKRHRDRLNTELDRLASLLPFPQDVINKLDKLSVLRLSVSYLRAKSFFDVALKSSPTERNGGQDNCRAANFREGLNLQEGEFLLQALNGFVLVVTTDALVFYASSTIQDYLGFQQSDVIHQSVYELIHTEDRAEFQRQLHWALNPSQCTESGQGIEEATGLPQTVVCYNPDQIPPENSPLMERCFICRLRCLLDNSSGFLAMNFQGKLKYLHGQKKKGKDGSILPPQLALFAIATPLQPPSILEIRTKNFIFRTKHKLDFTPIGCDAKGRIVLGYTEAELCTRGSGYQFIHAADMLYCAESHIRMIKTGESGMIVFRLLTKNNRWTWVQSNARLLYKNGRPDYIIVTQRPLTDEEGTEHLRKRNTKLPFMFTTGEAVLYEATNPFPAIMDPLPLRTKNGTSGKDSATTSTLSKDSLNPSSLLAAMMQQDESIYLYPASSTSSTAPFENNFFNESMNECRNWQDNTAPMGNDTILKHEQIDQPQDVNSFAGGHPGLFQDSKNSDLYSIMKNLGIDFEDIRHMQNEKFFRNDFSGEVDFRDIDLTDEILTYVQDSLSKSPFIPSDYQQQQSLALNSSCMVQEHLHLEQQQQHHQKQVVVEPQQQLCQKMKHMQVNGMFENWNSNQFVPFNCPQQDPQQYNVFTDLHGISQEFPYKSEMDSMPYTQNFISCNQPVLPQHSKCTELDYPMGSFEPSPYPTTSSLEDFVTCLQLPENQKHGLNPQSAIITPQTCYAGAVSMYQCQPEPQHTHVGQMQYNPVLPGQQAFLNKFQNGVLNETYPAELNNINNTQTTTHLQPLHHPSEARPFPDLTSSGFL
Sequence of Transcription factor E2F1 (Homo sapiens) (Q01094 whole entry, looked up): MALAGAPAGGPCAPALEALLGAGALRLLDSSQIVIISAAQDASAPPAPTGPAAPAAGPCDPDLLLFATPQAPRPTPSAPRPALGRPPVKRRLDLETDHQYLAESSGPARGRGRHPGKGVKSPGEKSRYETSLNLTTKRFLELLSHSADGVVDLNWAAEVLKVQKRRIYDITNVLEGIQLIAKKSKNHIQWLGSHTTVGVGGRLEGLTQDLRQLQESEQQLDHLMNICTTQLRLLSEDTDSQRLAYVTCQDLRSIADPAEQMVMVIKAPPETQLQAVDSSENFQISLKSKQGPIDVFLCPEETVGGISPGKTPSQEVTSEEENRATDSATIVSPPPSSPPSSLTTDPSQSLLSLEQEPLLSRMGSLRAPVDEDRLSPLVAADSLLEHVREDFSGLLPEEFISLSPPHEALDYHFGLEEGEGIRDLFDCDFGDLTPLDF

C=CC(C)(O)CC/C=C(\C)CC (centres undefined)
not listed: [18] | [19] | [20]
inactive: all other assays above

CCCCCCCOC(=O)c1ccc(O)cc1
active: [1] 0.496 µM | [5] 24.3 µM | [6] 49.8 µM | [8] 53.1 µM | [10] 54.3 µM | [14] 19.3 µM
not listed: [20]
inactive: all other assays above

COC(=O)CC(C)CCC=C(C)C (centres undefined)
not listed: [11] | [20]
inactive: all other assays above

CCCCC1CCC(=O)O1 (centres undefined)
not listed: [8] | [18] | [19]
inactive: all other assays above

O=C(Oc1ccccc1)c1ccccc1O
not listed: [20]
inactive: all other assays above

C=C(C)C(=O)OCC(O)COc1ccc(C(C)(C)c2ccc(OCC(O)COC(=O)C(=C)C)cc2)cc1 (centres undefined)
active: [20] 63.7 µM | [7] 24.8 µM | [12] 39.8 µM | [19] 100 µM | [17] 166 µM
not listed: [9] | [16] | [18]
inactive: all other assays above

C[Si]1(C)O[Si](C)(C)O[Si](C)(C)O[Si](C)(C)O[Si](C)(C)O1
active: [5] 36.2 µM
not listed: [20]
inactive: all other assays above

CC(C)C(=O)OCCOc1ccccc1
not listed: [11] | [20]
inactive: all other assays above
